Consider two compounds from ChEMBL document CHEMBL2218924, “A broad activity screen in support of a chemogenomic map for kinase signalling research and drug discovery” (Biochem J, 2013).

Test [1] concerns the target Tyrosine-protein kinase SYK (Homo sapiens) (UniProt P43405). Particulars: at 10 µM.
Test [2] concerns the target T1, Mitogen-activated protein kinase kinase kinase 7 (Homo sapiens) (UniProt O43318).
T1 sequence (whole entry): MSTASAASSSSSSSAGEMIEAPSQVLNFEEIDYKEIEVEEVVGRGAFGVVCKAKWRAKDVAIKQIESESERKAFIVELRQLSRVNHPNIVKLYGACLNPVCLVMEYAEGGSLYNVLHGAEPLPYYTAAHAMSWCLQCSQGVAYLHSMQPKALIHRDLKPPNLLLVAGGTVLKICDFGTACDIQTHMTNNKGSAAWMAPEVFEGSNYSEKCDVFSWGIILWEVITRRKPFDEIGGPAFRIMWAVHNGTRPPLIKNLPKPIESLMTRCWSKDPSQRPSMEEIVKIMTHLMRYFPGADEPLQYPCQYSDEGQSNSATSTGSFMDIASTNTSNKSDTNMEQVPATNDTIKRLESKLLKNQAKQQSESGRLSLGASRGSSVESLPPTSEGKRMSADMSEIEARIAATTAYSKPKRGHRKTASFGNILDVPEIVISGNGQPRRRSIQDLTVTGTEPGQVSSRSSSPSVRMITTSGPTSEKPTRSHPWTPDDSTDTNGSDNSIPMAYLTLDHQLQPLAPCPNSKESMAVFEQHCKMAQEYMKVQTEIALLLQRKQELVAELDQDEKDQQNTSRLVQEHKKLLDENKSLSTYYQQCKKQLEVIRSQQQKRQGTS
To be noted: at 1 µM.

In test [3] the target is T1, Mitogen-activated protein kinase kinase kinase 7 (Homo sapiens). Particulars: at 10 µM.
Test [4] deals with T2, Serine/threonine-protein kinase TBK1 (Homo sapiens) (UniProt Q9UHD2).
T2 sequence (whole entry): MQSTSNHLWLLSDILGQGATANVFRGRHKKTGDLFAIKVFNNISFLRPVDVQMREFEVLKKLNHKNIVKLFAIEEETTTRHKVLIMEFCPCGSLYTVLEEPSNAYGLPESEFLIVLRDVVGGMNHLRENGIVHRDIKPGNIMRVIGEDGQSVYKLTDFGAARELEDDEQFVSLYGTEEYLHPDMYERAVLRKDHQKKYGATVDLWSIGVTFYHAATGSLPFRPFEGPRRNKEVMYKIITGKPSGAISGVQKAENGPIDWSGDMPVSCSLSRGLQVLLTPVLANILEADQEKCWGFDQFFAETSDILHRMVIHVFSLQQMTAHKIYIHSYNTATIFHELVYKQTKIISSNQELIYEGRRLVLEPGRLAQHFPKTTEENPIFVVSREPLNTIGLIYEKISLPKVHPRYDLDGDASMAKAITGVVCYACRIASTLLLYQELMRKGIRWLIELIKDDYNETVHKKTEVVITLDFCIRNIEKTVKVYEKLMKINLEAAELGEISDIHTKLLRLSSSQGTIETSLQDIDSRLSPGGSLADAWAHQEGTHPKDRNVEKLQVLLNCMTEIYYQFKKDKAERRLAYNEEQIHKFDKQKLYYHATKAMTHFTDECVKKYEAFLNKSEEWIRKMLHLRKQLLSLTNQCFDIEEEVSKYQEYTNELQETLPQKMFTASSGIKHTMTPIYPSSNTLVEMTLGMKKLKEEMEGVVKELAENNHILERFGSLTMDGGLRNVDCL
Particulars: at 1 µM.

Test [5] addresses T2, Serine/threonine-protein kinase TBK1 (Homo sapiens). To be noted: at 10 µM.
Test [6] has as its target T3, TGF-beta receptor type-1 (Homo sapiens) (UniProt P36897).
T3 sequence (whole entry): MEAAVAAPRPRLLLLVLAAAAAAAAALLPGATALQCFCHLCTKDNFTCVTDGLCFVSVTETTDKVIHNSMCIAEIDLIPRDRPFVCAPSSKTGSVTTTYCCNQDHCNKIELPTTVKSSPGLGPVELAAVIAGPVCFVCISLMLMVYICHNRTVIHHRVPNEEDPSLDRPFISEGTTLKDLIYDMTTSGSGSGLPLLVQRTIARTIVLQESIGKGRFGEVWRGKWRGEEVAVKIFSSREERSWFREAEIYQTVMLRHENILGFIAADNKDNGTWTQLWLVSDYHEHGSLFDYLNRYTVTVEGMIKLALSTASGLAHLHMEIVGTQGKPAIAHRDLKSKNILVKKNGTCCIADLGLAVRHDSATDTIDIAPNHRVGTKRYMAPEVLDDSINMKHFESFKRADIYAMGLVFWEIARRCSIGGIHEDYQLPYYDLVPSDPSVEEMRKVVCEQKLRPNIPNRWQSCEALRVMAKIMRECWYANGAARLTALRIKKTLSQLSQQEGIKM
To be noted: at 1 µM.

The target in test [7] is T4, Serine/threonine-protein kinase TAO2 (Homo sapiens) (UniProt Q9UL54).
T4 sequence (whole entry): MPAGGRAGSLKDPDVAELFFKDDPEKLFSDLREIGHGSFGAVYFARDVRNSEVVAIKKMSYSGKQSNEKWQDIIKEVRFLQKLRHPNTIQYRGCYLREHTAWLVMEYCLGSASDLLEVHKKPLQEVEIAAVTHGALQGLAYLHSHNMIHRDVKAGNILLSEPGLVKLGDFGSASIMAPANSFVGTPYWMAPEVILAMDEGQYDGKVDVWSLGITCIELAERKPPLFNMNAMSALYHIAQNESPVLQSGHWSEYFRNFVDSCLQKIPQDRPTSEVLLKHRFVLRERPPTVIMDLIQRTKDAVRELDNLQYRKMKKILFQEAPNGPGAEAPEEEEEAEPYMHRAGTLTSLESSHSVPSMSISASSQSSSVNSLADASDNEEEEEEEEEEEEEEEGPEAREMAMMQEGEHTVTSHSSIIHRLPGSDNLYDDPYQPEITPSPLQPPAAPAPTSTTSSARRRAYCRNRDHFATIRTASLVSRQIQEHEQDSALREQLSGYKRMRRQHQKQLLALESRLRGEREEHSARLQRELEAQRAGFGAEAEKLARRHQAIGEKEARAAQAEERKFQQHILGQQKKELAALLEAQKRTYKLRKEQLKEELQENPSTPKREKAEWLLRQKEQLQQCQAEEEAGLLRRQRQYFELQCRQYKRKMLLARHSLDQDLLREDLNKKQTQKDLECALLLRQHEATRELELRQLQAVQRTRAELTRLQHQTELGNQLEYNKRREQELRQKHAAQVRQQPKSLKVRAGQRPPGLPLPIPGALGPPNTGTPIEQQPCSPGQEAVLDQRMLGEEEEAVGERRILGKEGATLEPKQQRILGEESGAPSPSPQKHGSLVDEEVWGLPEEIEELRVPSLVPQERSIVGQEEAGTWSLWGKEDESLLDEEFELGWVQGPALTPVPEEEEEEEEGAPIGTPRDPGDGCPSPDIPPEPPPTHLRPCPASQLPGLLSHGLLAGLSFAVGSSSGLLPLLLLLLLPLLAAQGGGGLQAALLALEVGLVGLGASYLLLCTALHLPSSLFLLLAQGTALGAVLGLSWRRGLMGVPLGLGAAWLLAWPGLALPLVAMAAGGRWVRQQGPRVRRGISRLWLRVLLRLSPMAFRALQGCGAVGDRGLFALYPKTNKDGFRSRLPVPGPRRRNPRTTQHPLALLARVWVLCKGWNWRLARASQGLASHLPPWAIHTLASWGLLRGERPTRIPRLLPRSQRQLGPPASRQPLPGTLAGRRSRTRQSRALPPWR
Particulars: at 10 µM.

Test [8] concerns the target T5, Serine/threonine-protein kinase TAO3 (Homo sapiens) (UniProt Q9H2K8).
T5 sequence (whole entry): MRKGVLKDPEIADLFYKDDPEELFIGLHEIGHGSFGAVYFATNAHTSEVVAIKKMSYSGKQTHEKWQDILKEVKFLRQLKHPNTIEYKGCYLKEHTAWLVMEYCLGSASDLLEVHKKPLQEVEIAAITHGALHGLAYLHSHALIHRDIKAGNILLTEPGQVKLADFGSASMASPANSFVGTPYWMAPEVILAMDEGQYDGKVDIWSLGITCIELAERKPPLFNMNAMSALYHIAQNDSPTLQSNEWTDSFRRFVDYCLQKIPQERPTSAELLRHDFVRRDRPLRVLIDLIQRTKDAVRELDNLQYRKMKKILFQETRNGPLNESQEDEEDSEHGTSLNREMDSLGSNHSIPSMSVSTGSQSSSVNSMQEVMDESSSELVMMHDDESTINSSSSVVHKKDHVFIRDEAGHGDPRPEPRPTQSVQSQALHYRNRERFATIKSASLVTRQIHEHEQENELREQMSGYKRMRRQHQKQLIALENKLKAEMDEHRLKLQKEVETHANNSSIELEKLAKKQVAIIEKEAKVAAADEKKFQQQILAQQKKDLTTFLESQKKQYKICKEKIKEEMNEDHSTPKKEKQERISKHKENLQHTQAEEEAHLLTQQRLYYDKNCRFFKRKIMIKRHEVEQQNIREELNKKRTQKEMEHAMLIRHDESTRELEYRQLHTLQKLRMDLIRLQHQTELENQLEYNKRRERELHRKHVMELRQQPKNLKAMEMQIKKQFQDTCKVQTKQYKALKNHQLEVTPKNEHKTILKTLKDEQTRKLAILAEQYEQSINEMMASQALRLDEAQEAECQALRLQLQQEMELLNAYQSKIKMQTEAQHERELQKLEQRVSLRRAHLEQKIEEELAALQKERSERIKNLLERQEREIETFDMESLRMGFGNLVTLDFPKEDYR
Particulars: at 1 µM.

Test [9] concerns the target T5, Serine/threonine-protein kinase TAO3 (Homo sapiens). To be noted: at 10 µM.
Test [10] deals with T3, TGF-beta receptor type-1 (Homo sapiens). To be noted: at 10 µM.

As for `O=C(Nc1nc2ccccc2n1CCN1CCOCC1)c1cccc([N+](=O)[O-])c1`, the residual activity in [1] is 84%; in test [2] it was 78%; in [3], 74%; in test [4], 73%; in test [5], 60%; in test [6], 76%.

Regarding `COc1ccc(Cl)cc1NC(=O)Nc1cc(C)nc2ccccc12`, the residual activity was 88% in [1]; 98% in [2]; 95% in test [3]; 85% in [7]; 95% in [8]; 83% in test [9]. In addition, the residual activity in test [4] stood at 78%; in [5], 69%; in test [6], 86%; in test [10] it was 94%.
